Assay outcomes deposited in PubChem BioAssay by National Center for Advancing Translational Sciences (NCATS).
The list is not random: actives were taken first. Their share in the collection is about 6.1%.
DRD3 antagonist – qHTS of D3 Dopamine Receptor Antagonist: qHTS; actives 2.5% (n = 360,000); D(3) dopamine receptor (Homo sapiens), P35462; max response, negative = inhibition, %; D3R cells, DiscoveRx beta-arrestin luminescence, antagonist mode; active compounds read low; in the data active = max response below about -50%; inconclusive = no clear call, values can overlap the other calls
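Cells expressing the human receptor were seeded at 1500 cells/well, incubated overnight at 37 degrees C in 5% CO2, then exposed to library compounds with dopamine controls for 90 minutes at 37 degrees C before luminescent detection.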
D1 potentiator – Potentiators of Human D1 Dopamine Receptor: qHTS | D(1A) dopamine receptor (Homo sapiens), P21728 | potentiation, % at 10 µM | actives 0.036% (n = 360,000) | HEK293 TREx D1 cells, calcium flux, dopamine EC20 potentiation; in the data active = potentiation above about 30%
Target sequence (P21728 whole entry, looked up): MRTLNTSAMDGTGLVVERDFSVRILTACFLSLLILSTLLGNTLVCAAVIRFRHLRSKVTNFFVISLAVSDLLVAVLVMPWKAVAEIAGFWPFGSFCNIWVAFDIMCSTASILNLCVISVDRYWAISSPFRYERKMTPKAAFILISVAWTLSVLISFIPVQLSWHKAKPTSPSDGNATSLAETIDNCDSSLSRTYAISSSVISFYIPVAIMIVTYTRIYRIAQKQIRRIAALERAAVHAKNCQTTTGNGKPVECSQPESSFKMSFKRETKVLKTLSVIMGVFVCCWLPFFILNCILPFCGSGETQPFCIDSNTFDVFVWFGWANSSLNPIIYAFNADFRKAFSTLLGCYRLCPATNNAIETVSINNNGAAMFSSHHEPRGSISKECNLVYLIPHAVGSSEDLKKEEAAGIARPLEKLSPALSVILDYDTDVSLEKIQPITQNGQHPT
D1 antag – Antagonist of Human D 1 Dopamine Receptor: qHTS | HEK293 TREx D1 cells, calcium flux, dopamine EC80; active compounds read low | actives 3.2% (n = 360,000) | activity change, negative = inhibition, % at 10 µM | D(1A) dopamine receptor (Homo sapiens), P21728 | AID 504652, 2011; in the data active = activity change below about -30%
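After overnight tetracycline induction at 30 C, force-coupled D1 HEK293 cells took up a no-wash calcium dye at room temperature. Compounds were added and monitored 180 s, and the response to EC80 dopamine was then recorded.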
D1 ag – Allosteric Agonists of the Human D1 Dopamine Receptor: qHTS. actives 1% (n = 360,000). activation, % at 2 µM. HEK293 T-REx D1 cells, calcium flux, agonist mode; in the data active = activation above about 30%
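Inducible HEK293 T-REx D1 cells, force-coupled to calcium signalling, were plated at 4000 cells/well with tetracycline and held overnight at 30 C. After no-wash calcium dye loading, compound-evoked calcium rise over 180 s flagged agonists.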
DRD3 agonist – qHTS of D3 Dopamine Receptor Agonist: qHTS | D3R DiscoveRx beta-arrestin cells, luminescence, 90 min | max activation, % | actives 0.58% (n = 410,000) | AID 652048, 2013; in the data active = max activation above about 30%
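Cells at 1500/well, incubated overnight, then treated with pinned compounds (dopamine as control) for 90 min at 37 degrees C. DiscoveRx reagent added for 30 - 60 minutes at room temperature; luminescence read.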
Of the large screens only hits and unclear results are named; the others gave an inactive call; ! = not active in a repeat.

CCCN(CCC)C(=O)Cn1c(=O)n(CCCCCC(=O)NCc2ccc3c(c2)OCO3)c(=O)c2sccc21	none (no result: DRD3 antagonist)
COc1cc(CN(C(=O)c2ccc(C)cc2)C2CCS(=O)(=O)C2)cc(OC)c1OC (centres undefined)	D1 antag -30 (no result: DRD3 antagonist)
CCN(CC)CCNC(=O)c1ccc(NC(=O)c2ccc(C(=O)c3ccccc3)cc2)cc1	D1 antag -37.8
O=S(=O)(O)C1CCNCC1	D1 antag -49.2 (no result: DRD3 antagonist, DRD3 agonist)
O=[N+]([O-])c1ccc(S(=O)(=O)NN=Cc2ccc(Cl)c(Cl)c2)cc1	DRD3 antagonist -51 (no result: D1 potentiator, D1 antag, D1 ag)
CS(=O)(=O)Nc1cccc(-c2cc(F)c(S(=O)(=O)N3CCN(S(=O)(=O)c4ccc5c(c4)OCCO5)CC3)cc2F)c1	none (no result: DRD3 antagonist, DRD3 agonist)
CCOC(=O)CSc1nc(C2CC2)cc(-c2ccc(Cl)cc2)c1C#N	D1 antag -87
CC(=O)c1ccc(NC(=O)C2CCN(S(=O)(=O)c3ccc4[nH]c5c(c4c3)CCCCC5)CC2)cc1	none (no result: DRD3 antagonist)
Cc1cccc(Cl)c1OCCN1CCCC1	DRD3 antagonist inconclusive, D1 antag -41
O=C(Nc1ccc(Oc2ccc(Br)cc2)cc1)C1=CC=CN2CCS(=O)(=O)N=C12	D1 antag -48
CCOC(=O)N1CCN(C(=O)COc2ccc3c(c2)C(=O)CC2(CCN(C(C)=O)CC2)O3)CC1	none
COc1ccc(C(=O)COC(=O)CCN2C(=O)C3C4C=CC(C5CC45)C3C2=O)cc1 (centres undefined)	none
COc1ccc(NC(=O)C2CCN(c3cc(C)nc4c(-c5ccc(Cl)cc5)c(C)nn34)CC2)cc1	none (no result: DRD3 antagonist)
COc1cc(NC(=O)c2c(F)c(F)c(OC)c(F)c2F)ccc1NC(=O)c1cccs1	D1 antag -46
O=C(O)c1ccccc1Sc1ccccc1S(=O)(=O)NC1CCCCC1	DRD3 agonist 32
O=C(CNC(=O)c1ccncc1)OC(C(=O)Nc1cc(C(F)(F)F)ccc1Cl)c1ccccc1 (centres undefined)	none (no result: DRD3 antagonist, DRD3 agonist)
CC(=O)Nc1sc2c(c1CN1CCN(c3ccccn3)CC1)CCCC2	DRD3 antagonist -62.2
CN(c1ccccc1C(=O)N1CCN(Cc2ccc3c(c2)OCO3)CC1)S(C)(=O)=O	none
Cc1[nH]c2ccccc2c1/C=N/NC(=O)c1cc(-c2ccncc2)nc2ccccc12	D1 antag -43
CC1CCc2c(sc3nnn(Cc4ccccc4)c(=O)c23)C1 (centres undefined)	none (no result: DRD3 antagonist)
CCS(=O)(=O)c1nc(S(=O)(=O)c2ccc(C)cc2)c(NCCN2CCOCC2)s1	none
COCCCNc1ncnc2onc(-c3ccc(F)cc3)c12	none (no result: DRD3 antagonist)
CC(C)NC(=S)N(C)C1(c2ccccc2Cl)CCCCC1=O (centres undefined)	none
[O-][N+]1=c2ccc(Nc3ccccc3)cc2=NC12CCCCC2	DRD3 antagonist inconclusive, D1 antag -54.6
Cc1ccc(C(C)C)c(OCc2nn(CC(=O)c3ccc(Cl)cc3)c3[n+]2CCCCC3)c1	DRD3 antagonist -52
O=C(CN1C(=O)COc2ccccc21)NCCCN1CCN(c2ccccc2F)CC1	DRD3 antagonist -90.5
CC1CCN(CCCCOc2cccc(C(C)C)c2)CC1	DRD3 antagonist -108
CC(NC(=O)Nc1cccc([N+](=O)[O-])c1)(C(F)(F)F)C(F)(F)F	D1 antag -36
Cc1ccc(NC(=O)C2CCN(C(=O)c3ccco3)CC2)cc1	none
Cn1cc(C[C@H](NC(=O)OC(C)(C)C)C(=O)N[C@@H](CO)Cc2ccccc2)c2ccccc21	none (no result: D1 potentiator, D1 antag, D1 ag)
Oc1ccc(Br)cc1/C=N/n1c(C2CCCCC2)n[nH]c1=S	D1 ag 37
COc1ccc(CNCCC(c2ccc(C)cc2)c2ccco2)cc1 (centres undefined)	D1 ag 92.1 (no result: DRD3 antagonist)
O=C(Nc1ccc2ccccc2c1)c1ccccc1Cl	none (no result: D1 potentiator, D1 antag, D1 ag)
COC(=O)c1ccc(-c2nc(CN3CCCN(C(=O)c4ccco4)CC3)c(C)o2)cc1	none
COc1ccc(C(C(=O)NC2CCCC2)n2c(-c3cccs3)nc3ccccc32)cc1 (centres undefined)	none (no result: D1 potentiator, D1 antag, D1 ag)
